DT40 TDP1 no CPT: qHTS for Inhibitors of human tyrosyl-DNA phosphodiesterase 1 (TDP1): qHTS in cells in absence of CPT. DT40 Tdp1-/- hTDP1 cells, no CPT, ATP luminescence, 48 h. Potency, µM (top dose mostly 46.2 µM), usual class: inhibitors. actives 15% (n = 420,000); note: nearly all actives have a fitted effect of over 55% in size
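Camptothecin absent (DMSO only). Human TDP1-complemented DT40 knockout cells, 400 cells/well, 37 °C for minimum 48 hr; ATP measured via CellTiter-Glo, 30 min dark incubation, luminescence.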
ClpP mod: qHTS Assay for Activators of ClpP. actives 1.9% (n = 340,000). purified B. subtilis ClpP, FRET peptide cleavage, 20 min. Potency, µM (titrated, usually from 57.5 µM). ATP-dependent Clp protease proteolytic subunit (Bacillus subtilis (strain 168)), P80244. AID 651965, 2013; active = well fitted falling curve with a large enough effect; inconclusive = small, poorly fitted or top-dose-only effect; inactive = no such curve, though single readings can be large or run the other way; note: the source files actives as falling curves though it sought activators and does not explain the sign; nearly all actives have a fitted effect of over 65% in size
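ClpP 10 microg/mL final, pH 8 Tris/KCl buffer with BSA, glycerol, Tween-20; compound pinned in; FRET-FV substrate; RT 20 min; Ex320/Em430; ΔFRET vs ADEP 5.8 microM, DMSO, no enzyme.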
TDP1 inh: inhibitors of human tyrosyl-DNA phosphodiesterase TDP1 | Q9NUW8 | recombinant TDP1, AlphaScreen DNA substrate cleavage | Potency, µM (series often up to 130 µM), actives largely listed as inhibitors | actives 0.28% (n = 350,000) | AID 485290; note: nearly all actives have a fitted effect of over 40% in size
Target sequence (Q9NUW8 whole entry, looked up): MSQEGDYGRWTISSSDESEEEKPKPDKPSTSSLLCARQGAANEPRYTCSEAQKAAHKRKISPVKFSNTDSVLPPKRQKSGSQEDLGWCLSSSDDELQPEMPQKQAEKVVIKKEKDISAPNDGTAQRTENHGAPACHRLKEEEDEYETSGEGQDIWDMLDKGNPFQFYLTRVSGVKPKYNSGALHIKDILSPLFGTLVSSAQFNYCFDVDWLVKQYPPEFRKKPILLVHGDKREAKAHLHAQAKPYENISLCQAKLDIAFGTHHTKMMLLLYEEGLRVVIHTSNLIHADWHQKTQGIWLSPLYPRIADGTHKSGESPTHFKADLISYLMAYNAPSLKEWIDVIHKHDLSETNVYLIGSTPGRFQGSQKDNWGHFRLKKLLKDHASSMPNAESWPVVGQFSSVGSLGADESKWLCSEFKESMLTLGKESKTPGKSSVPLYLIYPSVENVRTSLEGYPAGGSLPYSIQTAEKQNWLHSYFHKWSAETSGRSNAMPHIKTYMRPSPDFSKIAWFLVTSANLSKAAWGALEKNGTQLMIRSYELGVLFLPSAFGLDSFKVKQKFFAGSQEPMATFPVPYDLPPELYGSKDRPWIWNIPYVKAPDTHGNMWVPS
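Enzyme-compound mixtures sat 15 min at room temperature, followed by a 5 min reaction with 15 nM final substrate and 10 min with AlphaScreen beads. Recombinant human Tdp1 was used at 1 nM final.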
TDP1 cell CPT: growth inhibition of DT40 Tdp1-/-;hTDP1 cells with camptothecin (screen for TDP1 inhibitors); Potency, µM (doses to about 46.2 µM), usual class: inhibitors; chicken DT40 Tdp1-/-;hTDP1 cells + 20 nM CPT, ATP luminescence, 48 h; actives 12% (n = 420,000); note: nearly all actives have a fitted effect of over 55% in size
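Cell growth measured by CellTiter-Glo luminescence after a minimum 48 h, 37 C compound exposure with 20 nM CPT in Tdp1-knockout DT40 cells stably expressing hTDP1, seeded 400/well; qHTS titration format.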
Large screens that a line does not name were inactive. Shown are actives, neighbours in structure and some others; about 17% of the full set was active somewhere. Unless noted, calls come from the whole dose curve; as a rule, active = well fitted curve in the direction sought with a large enough effect; inconclusive = small, poorly fitted or top-dose-only effect, or another doubt; inactive = no such curve, though single readings can be large; an effect the other way counts as inactive or inconclusive.

COc1cc(OC)c2c(-c3ccccc3)cc(=O)oc2c1C(CCN1CCCC(C)C1)c1ccc2c(c1)OCO2 (stereo not drawn)	DT40 TDP1 no CPT 23.1µM, TDP1 cell CPT inconclusive
Cc1cc(N2CCCCC2)nc2ccc(NC(=O)/C=C/c3ccccc3Cl)cc12	DT40 TDP1 no CPT 10.3µM, TDP1 cell CPT 13µM
CCCCNC(=NCc1cccc(C(F)(F)F)c1)Nc1ccccc1	DT40 TDP1 no CPT 10.3µM, TDP1 cell CPT 13µM (no result: ClpP mod, TDP1 inh)
CC(=O)Nc1ccc(NC(=O)C/C(C)=N/NC(=O)COc2cc(C)c(Br)cc2Br)cc1	none (no result: ClpP mod)
CO[Si](CCCNCCC[Si](OC)(OC)OC)(OC)OC	none (no result: DT40 TDP1 no CPT, ClpP mod, TDP1 cell CPT)
COc1ccc(N2C(=O)Cc3ccccc3C2=O)cc1	DT40 TDP1 no CPT 13µM, TDP1 cell CPT inconclusive (no result: TDP1 inh)
COc1ccc(N2CCN(C(=O)CN3CCN(c4nc(-c5ccc(F)cc5)cs4)CC3)CC2)cc1	DT40 TDP1 no CPT 7.3µM, TDP1 cell CPT 5.8µM (no result: ClpP mod)
Cc1cc2oc(=O)cc(-c3ccccc3)c2c(C)c1-c1sccc1C=O	none (no result: DT40 TDP1 no CPT, ClpP mod, TDP1 cell CPT)
O=C(Cn1cc(C(F)(F)F)ccc1=O)NC1CCCC1	TDP1 inh inconclusive
O=C(c1ccc(Cl)cc1)N1CCC(c2nc3ccccc3o2)CC1	DT40 TDP1 no CPT 15µM, TDP1 cell CPT inconclusive
O=C(CCC1CCCC1)NCCS(=O)(=O)N1CCN(c2ccc(F)cc2)CC1	none (no result: TDP1 inh)
O=C(N[C@H]1C/C=C\C[C@H](CC(=O)N(CCO)Cc2ccccc2)C(=O)N[C@@H](c2ccccc2)COC1=O)OCC1c2ccccc2-c2ccccc21	DT40 TDP1 no CPT 13µM, TDP1 cell CPT 7.3µM
COC(=O)Cc1[nH]nc2c1C(c1cccc(OC)c1OC)C(C#N)=C(N)O2 (stereo not drawn)	ClpP mod 28.2µM
CCOc1ccc(CN2C(=O)c3ccccc3Sc3ccc(C(=O)NCCc4ccccc4)cc32)cc1	DT40 TDP1 no CPT inconclusive
CCCNC(=S)N1CCC(C(=O)c2ccc(F)cc2)CC1	DT40 TDP1 no CPT 16µM, TDP1 cell CPT 15µM (no result: ClpP mod)
Cc1ccc(NC(=O)/C=C/c2ccccc2Cl)cc1Cl	none
CCOc1cc(CNCCO)cc(Br)c1OCc1ccc(Cl)cc1	DT40 TDP1 no CPT inconclusive, TDP1 cell CPT 26µM
CC(=O)Sc1nc(-c2ccccc2)[nH]c1S(=O)(=O)c1ccc(C)cc1	DT40 TDP1 no CPT 21µM, TDP1 cell CPT 18µM (no result: ClpP mod)
O=C(NCCN1CCN(c2cccc(Cl)c2)CC1)C1COc2ccccc2C1 (stereo not drawn)	DT40 TDP1 no CPT inconclusive, TDP1 cell CPT inconclusive
COC(=O)c1sccc1S(=O)(=O)N(CC(=O)NCc1ccc(F)cc1)c1ccc(Cl)cc1	DT40 TDP1 no CPT inconclusive, TDP1 cell CPT inconclusive
Cc1cc(N)nc(=O)n1C1CC(O)C(CO)O1 (stereo not drawn)	none (no result: TDP1 inh)
COc1cc(C(C[N+](=O)[O-])c2c(C)[nH]c3ccccc23)cc(OC)c1OC (stereo not drawn)	DT40 TDP1 no CPT inconclusive, TDP1 cell CPT inconclusive
CC(=O)Nc1ccc(-c2csc(N/N=C(/C)c3ccccc3)n2)cc1	DT40 TDP1 no CPT 9.2µM, TDP1 cell CPT 21µM (no result: ClpP mod, TDP1 inh)
CCOc1ccc(C(=O)NCC(=O)OCC(=O)Nc2ccc(C)c(S(=O)(=O)N(C)C)c2)cc1	none (no result: ClpP mod)
CC(=O)Nc1ccc(NC(=O)c2cc(-c3ccc(C)c(C)c3O)n[nH]2)cc1	none (no result: TDP1 inh)
O=C(Cc1c(O)c2ccccc2[nH]c1=O)NC1CCCCCC1	ClpP mod 20µM
CCc1nc2ccc(C(=O)NCCCN3CCCC3=O)cn2c1N(C)Cc1ccc(OC)cc1	DT40 TDP1 no CPT inconclusive, TDP1 cell CPT 16.4µM (no result: TDP1 inh)
Nc1ccc(C(=O)CC(=O)Nc2ccc(Cl)cc2)cc1	none (no result: ClpP mod, TDP1 inh)
COc1ccc(NC(=O)Nc2cccc(Cl)c2Cl)c(OC)n1	none (no result: ClpP mod)
Oc1cc(OCc2ccccc2)ccc1-c1[nH]ncc1-c1ccccc1	DT40 TDP1 no CPT 12µM, TDP1 cell CPT 10µM (no result: ClpP mod)
CC(=O)c1sc(Nc2nc3cc4c(cc3s2)OCO4)nc1C	DT40 TDP1 no CPT inconclusive (no result: ClpP mod)
Cc1ccc2[nH]c(C(=O)O)c(-c3ccccc3)c2c1	ClpP mod inconclusive
CNCc1ccccc1Sc1cccc2ccccc12	DT40 TDP1 no CPT 23µM, TDP1 cell CPT 23µM
Cc1ccc(NC(=O)c2nc(S(C)(=O)=O)ncc2N(Cc2ccco2)Cc2cccs2)c(C)c1	DT40 TDP1 no CPT 21µM, TDP1 cell CPT inconclusive
COc1ccccc1-c1cn[nH]c1-c1ccc(OCc2ccccc2F)cc1O	DT40 TDP1 no CPT 15µM, TDP1 cell CPT 18µM (no result: ClpP mod)
COc1cccc(N2CCN(C(=O)c3cnn(-c4ccc(C)cc4C)c3C3CCN(C(=O)OC(C)(C)C)CC3)CC2)c1	DT40 TDP1 no CPT 21µM, TDP1 cell CPT inconclusive
COc1cccc([C@@H]2Oc3ccc(OC)cc3C(=O)[C@H]2OC(=O)Nc2ccc(OC(F)F)cc2)c1	none (no result: DT40 TDP1 no CPT, ClpP mod, TDP1 cell CPT)
O=C1/C(=C/c2cccc([N+](=O)[O-])c2)CCc2ccccc21	DT40 TDP1 no CPT 14.6µM, TDP1 cell CPT inconclusive
Cc1cccc(OCCN2C(=O)C(=O)c3cc(C)ccc32)c1	DT40 TDP1 no CPT 0.46µM, TDP1 cell CPT 0.37µM (no result: ClpP mod)
O=C(CN1CCCC1)OCCCc1ccccc1	none (no result: ClpP mod)
NNC(=O)Nc1cccc(C(F)(F)F)c1	none
O=C(O)c1cccc(NC(=O)c2ccc(COc3ccc(Cl)cc3)cc2)c1	none (no result: TDP1 inh)
NC(=O)c1nsc(C(=O)N(CC(=O)NCc2ccccc2)c2cccc(F)c2)c1N	none
Cn1c(=NC(=O)c2ccco2)sc2ccccc21	DT40 TDP1 no CPT inconclusive (no result: ClpP mod)
CCCNc1nc2c(c(=O)n(C)c(=O)n2C)n1Cc1cccc(C)c1	DT40 TDP1 no CPT 5.8µM, TDP1 cell CPT 7.3µM
CCN1C(=O)[C@H]2[C@@H](c3ccc(-c4ccc(Cl)c(Cl)c4)cc3)N[C@@](C)(C(=O)OC)[C@H]2C1=O	DT40 TDP1 no CPT 8.2µM, ClpP mod inconclusive, TDP1 cell CPT 8.2µM
COc1cc(Cn2nnc3ccccc32)cc(Br)c1O	none (no result: TDP1 inh)
O=C(c1ccc(N2CN(C(=O)c3ccco3)c3nc4ccccc4nc32)cc1)N1CCOCC1	DT40 TDP1 no CPT 23µM, TDP1 cell CPT 13µM
